Results published in PubChem BioAssay (NCATS).
Inconclusive results are not listed. Calls of active or inactive are those of the source. Calls follow the shape of the dose curve; as a rule, active = well fitted curve in the direction sought with a large enough effect; inconclusive = small, poorly fitted or top-dose-only effect, or another doubt; inactive = no such curve, though single readings can be large; an effect the other way counts as inactive or inconclusive.

Key:
[1] = Quantitative High-Throughput drug screen in 47 multiple myeloma cell lines against the NCATS MIPE library collection: MOLP8_DSMZ cell viability assay (AID 1918977); details: MOLP8 myeloma viability, CellTiter-Glo ATP luminescence, 48 h; series mostly up to 45.8 µM; also: nearly all actives have a fitted effect of over 45% in size; also: potency is read from the fitted curve at half-maximal effect
Summary of the method: (§1)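 Myeloma cells (500/well) treated with MIPE 4.0 compounds for 48 h at 37 °C, 5% CO2. Viability read as ATP via CellTiter-Glo luminescence after 5 min at RT; DMSO-only wells = 100%, media-only = 0% viability.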

[2] = Quantitative High-Throughput drug screen in 47 multiple myeloma cell lines against the NCATS MIPE library collection: OCIMY1_PLB cell viability assay (AID 1918979); details: OCI-MY1 myeloma viability, CellTiter-Glo ATP, 48 h; series mostly up to 45.8 µM; also: nearly all actives have a fitted effect of over 35% in size
Summary of the method: as §1

[3] = Quantitative High-Throughput drug screen in 47 multiple myeloma cell lines against the NCATS MIPE library collection: MM1S_ATCC cell viability assay (AID 1918980); details: MM1S myeloma viability, CellTiter-Glo ATP luminescence, 48 h; series mostly up to 45.8 µM; also: nearly all actives have a fitted effect of over 45% in size; also: potency is read from the fitted curve at half-maximal effect
Summary of the method: as §1

[4] = Quantitative High-Throughput drug screen in 47 multiple myeloma cell lines against the NCATS MIPE library collection: MM1R_ATCC cell viability assay (AID 1918981); details: MM1R multiple myeloma cells, CellTiter-Glo viability, 48 h; series mostly up to 45.8 µM; also: nearly all actives have a fitted effect of over 35% in size; also: potency is read from the fitted curve at half-maximal effect
Summary of the method: as §1

[5] = Quantitative High-Throughput drug screen in 47 multiple myeloma cell lines against the NCATS MIPE library collection: OCIMY7_PLB cell viability assay (AID 1918987); details: OCI-MY7 myeloma viability, CellTiter-Glo ATP, 48 h; viability (% of DMSO): at 45.8 µM; also: nearly all actives have a fitted effect of over 65% in size; also: potency is read from the fitted curve at half-maximal effect
Summary of the method: as §1

[6] = Quantitative High-Throughput drug screen in 47 multiple myeloma cell lines against the NCATS MIPE library collection: OPM1_PLB cell viability assay (AID 1918989); details: CellTiter-Glo, 48 h; series mostly up to 45.8 µM; also: nearly all actives have a fitted effect of over 40% in size; also: potency is read from the fitted curve at half-maximal effect
Summary of the method: as §1

[7] = Quantitative High-Throughput drug screen in 47 multiple myeloma cell lines against the NCATS MIPE library collection: SKMM1_PLB cell viability assay (AID 1919863); details: SKMM1 myeloma viability, CellTiter-Glo ATP, 48 h; viability: stronger effect = lower value; also: nearly all actives have a fitted effect of over 35% in size; also: potency is read from the fitted curve at half-maximal effect
Summary of the method: as §1

[8] = Quantitative High-Throughput drug screen in 47 multiple myeloma cell lines against the NCATS MIPE library collection: U266_ATCC cell viability assay (AID 1919864); details: U266 myeloma viability, CellTiter-Glo ATP luminescence, 48 h; series mostly up to 45.8 µM; also: nearly all actives have a fitted effect of over 35% in size; also: potency is read from the fitted curve at half-maximal effect
Summary of the method: as §1

[9] = Quantitative High-Throughput drug screen in 47 multiple myeloma cell lines against the NCATS MIPE library collection: XG6_PLB cell viability assay (AID 1919865); details: XG6 myeloma viability, CellTiter-Glo ATP luminescence, 48 h; series mostly up to 45.8 µM; also: nearly all actives have a fitted effect of over 40% in size; also: potency is read from the fitted curve at half-maximal effect
Summary of the method: as §1

[10] = Quantitative High-Throughput drug screen in 47 multiple myeloma cell lines against the NCATS MIPE library collection: LP1_DSMZ cell viability assay (AID 1918982); details: LP1 myeloma viability, CellTiter-Glo ATP luminescence, 48 h; series mostly up to 45.8 µM; also: nearly all actives have a fitted effect of over 35% in size; also: potency is read from the fitted curve at half-maximal effect
Summary of the method: as §1

[11] = Quantitative High-Throughput drug screen in 47 multiple myeloma cell lines against the NCATS MIPE library collection: KMS28PE_JCRB cell viability assay (AID 1918983); details: KMS28PE multiple myeloma viability, CellTiter-Glo ATP, 48 h; series mostly up to 45.8 µM; also: nearly all actives have a fitted effect of over 35% in size; also: potency is read from the fitted curve at half-maximal effect
Summary of the method: as §1

[12] = Quantitative High-Throughput drug screen in 47 multiple myeloma cell lines against the NCATS MIPE library collection: L363_DSMZ cell viability assay (AID 1918984); details: L363 myeloma viability, CellTiter-Glo ATP luminescence, 48 h; series mostly up to 45.8 µM; also: nearly all actives have a fitted effect of over 40% in size; also: potency is read from the fitted curve at half-maximal effect
Summary of the method: as §1

[13] = Quantitative High-Throughput drug screen in 47 multiple myeloma cell lines against the NCATS MIPE library collection: KMS34_JCRB cell viability assay (AID 1918985); details: KMS34 myeloma viability, CellTiter-Glo ATP luminescence, 48 h; series mostly up to 45.8 µM; also: nearly all actives have a fitted effect of over 40% in size; also: potency is read from the fitted curve at half-maximal effect
Summary of the method: as §1

[14] = Quantitative High-Throughput drug screen in 47 multiple myeloma cell lines against the NCATS MIPE library collection: OCIMY5_PLB cell viability assay (AID 1918988); details: OCI-MY5 myeloma viability, ATP luminescence, 48 h; series mostly up to 45.8 µM; also: nearly all actives have a fitted effect of over 65% in size; also: potency is read from the fitted curve at half-maximal effect
Summary of the method: as §1

[15] = Quantitative High-Throughput drug screen in 47 multiple myeloma cell lines against the NCATS MIPE library collection: XG1_PLB cell viability assay (AID 1919866); details: CellTiter-Glo ATP, 48 h; series mostly up to 45.8 µM; also: nearly all actives have a fitted effect of over 35% in size; also: potency is read from the fitted curve at half-maximal effect
Summary of the method: as §1

[16] = Quantitative High-Throughput drug screen in 47 multiple myeloma cell lines against the NCATS MIPE library collection: VP6_DJ cell viability assay (AID 1919867); details: ATP luminescence, 48 h; series mostly up to 45.8 µM; also: nearly all actives have a fitted effect of over 40% in size; also: potency is read from the fitted curve at half-maximal effect
Summary of the method: as §1

[17] = Quantitative High-Throughput drug screen in 47 multiple myeloma cell lines against the NCATS MIPE library collection: NCIH929_DSMZ cell viability assay (AID 1918978); details: NCI-H929 myeloma viability, CellTiter-Glo ATP, 48 h; series mostly up to 45.8 µM; also: nearly all actives have a fitted effect of over 35% in size; also: potency is read from the fitted curve at half-maximal effect
Summary of the method: as §1

[18] = Quantitative High-Throughput drug screen in 47 multiple myeloma cell lines against the NCATS MIPE library collection: MMM1_PLB cell viability assay (AID 1918976); details: MMM1 myeloma cells viability, CellTiter-Glo, 48 h; series mostly up to 45.8 µM
Summary of the method: as §1

COc1ccc(-n2c(C)c([N+](=O)[O-])c3ccc(O)cc32)cc1
inactive: Potency [1] | Potency [2] | Potency [6] | Potency [8] | Potency [9]
active: Potency [3] 0.833 µM | Potency [4] 16.6 µM | Potency [5] 14.8 µM | Potency [7] 4.18 µM

COC(=O)C1=CO[C@@H](O)[C@@H]2C(CO)=CC[C@@H]12
inactive: Potency [10]
active: Potency [1] 23.5 µM | Potency [4] 18.7 µM

CC(C)(C(=O)NCC(F)(F)C(F)(F)F)C(=O)N[C@@H]1C(=O)Nc2ccccc2-c2ccccc21
active: Potency [3] 13.2 µM | Potency [12] 3.72 µM | Potency [9] 16.6 µM | Potency [15] 10.5 µM
inactive: Potency [1] | Potency [2] | Potency [10] | Potency [11] | Potency [13] | Potency [14] | viability [7] 128%

Cn1c(N2CCCCS2(=O)=O)nc(C(=O)NCc2ccc(F)cc2)c(O)c1=O
inactive: Potency [1] | Potency [2] | Potency [3] | Potency [4] | Potency [10] | Potency [13] | Potency [6] | viability [7] 112% | Potency [9] | Potency [15] | Potency [16]

CC(C)C(C)C=CC(C)C1CCC2C3=CC=C4CC(O)CCC4(C)C3CCC21C (centres undefined)
inactive: Potency [1] | Potency [17] | Potency [2] | Potency [10] | Potency [12] | Potency [13] | Potency [6] | viability [7] 135% | Potency [9] | Potency [16]
active: Potency [11] 16.6 µM | Potency [14] 23.5 µM

Cc1nnc(C(C)C)n1C1C[C@H]2CC[C@@H](C1)N2CC[C@H](NC(=O)C1CCC(F)(F)CC1)c1ccccc1 (some centres undefined)
inactive: Potency [1] | Potency [4] | Potency [10] | Potency [11] | Potency [12] | Potency [14] | Potency [6] | viability [7] 147%
active: Potency [3] 1.05 µM | Potency [8] 11.8 µM | Potency [9] 4.69 µM | Potency [16] 23.5 µM

CCc1ccc(C=C2SC(=S)NC2=O)cc1
inactive: Potency [1] | Potency [2] | Potency [10] | Potency [11] | Potency [14] | Potency [6]

O=c1c(-c2ccc(O)cc2)coc2cc(O)ccc12
active: Potency [18] 5.26 µM | Potency [3] 13.2 µM | Potency [14] 14.8 µM
inactive: Potency [17] | Potency [10] | Potency [13] | Potency [6] | Potency [8] | Potency [9] | Potency [15]

CC(C)[C@H](CO)Nc1nc(Nc2ccc(C(=O)O)c(Cl)c2)c2ncn(C(C)C)c2n1
active: Potency [18] 23.5 µM | Potency [17] 23.5 µM | Potency [11] 37.2 µM | Potency [6] 10.5 µM | Potency [16] 23.5 µM

O=c1c(-c2ccc(O)cc2)coc2cc(OC3O[C@H](CO)[C@H](O)[C@H](O)[C@H]3O)cc(O)c12 (some centres undefined)
inactive: Potency [2]
active: Potency [18] 18.7 µM | Potency [3] 4.18 µM | Potency [4] 16.6 µM | Potency [5] 1.48 µM | Potency [14] 1.48 µM | Potency [6] 7.43 µM | Potency [8] 8.33 µM | Potency [9] 1.32 µM | Potency [15] 1.18 µM | Potency [16] 2.64 µM

N#Cc1ccc(NC(=O)Nc2ccccc2Br)c2n[nH]nc12
inactive: Potency [2] | Potency [4] | Potency [10] | Potency [11] | Potency [13] | viability [7] 115%
active: Potency [17] 18.7 µM | Potency [3] 26.4 µM | Potency [12] 13.2 µM | Potency [9] 5.26 µM | Potency [16] 10.5 µM

COc1ccc(C2CC(c3ccccc3)=NN2c2ccc(S(N)(=O)=O)cc2)cc1 (centres undefined)
inactive: Potency [11] | Potency [8]
active: Potency [3] 23.5 µM | Potency [4] 16.6 µM | Potency [12] 16.6 µM | Potency [6] 20.9 µM | Potency [9] 18.7 µM | Potency [16] 16.6 µM

CCC(=O)O[C@]1(C(=O)CO)CC[C@H]2[C@@H]3CCC4=CC(=O)CC[C@]4(C)[C@@H]3CC[C@@]21C
inactive: Potency [17] | Potency [2] | Potency [11] | Potency [6] | viability [7] 108% | Potency [8]
active: Potency [10] 5.26 µM | Potency [13] 0.0017 µM | Potency [16] 10.5 µM

C[N+](C)(C)CC(=O)O
inactive: Potency [17] | Potency [3] | Potency [4] | Potency [11] | Potency [12] | Potency [13] | Potency [5] | Potency [8] | Potency [9] | Potency [15]

CC1CCC(C(=O)N(c2cc(C#CC(C)(C)C)sc2C(=O)O)C2CCC(O)CC2)CC1 (centres undefined)
active: Potency [5] 23.5 µM | Potency [16] 26.4 µM
inactive: Potency [2] | Potency [3] | Potency [12] | Potency [8]
